ClpP mod = qHTS Assay for Activators of ClpP; ATP-dependent Clp protease proteolytic subunit (Bacillus subtilis (strain 168)), P80244; purified B. subtilis ClpP, FRET peptide cleavage, 20 min; Potency, µM (doses to about 57.5 µM), without a hit: top-dose activity change, negative = active; actives 1.9% (n = 340,000); active means well fitted falling curve with a large enough effect; inconclusive means small, poorly fitted or top-dose-only effect; inactive means no such curve, though single readings can be large or run the other way; further: the source files actives as falling curves though it sought activators and does not explain the sign; nearly all actives have a fitted effect of over 65% in size
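Purified B. subtilis ClpP, 10 microg/mL final in Tris/HCl pH8 with KCl, BSA, glycerol and Tween-20, cleaved an Abz/nitrotyrosine-quenched decapeptide. Fluorescence (ex 320, em 430) was read at 0 and 20 min at room temperature. Delta was normalized to 5.8 microM ADEP and DMSO/no-enzyme controls.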
ALOX12 inh = Primary qHTS assay for inhibitors of human arachidonate 12S-lipoxygenase (ALOX12): Round 2 | purified 12hLO, xylenol orange hydroperoxide absorbance | Potency, µM (top dose mostly 108 µM), for the others: at the highest dose activity change, negative = inhibition, most hits filed as inhibitors | actives 1.1% (n = 580,000); further: on the % scale 0 is the no-effect control and ±100 the full control effect
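Purified human 12hLO at 150 nM in 25 mM Hepes, 0.01% Triton X-100, pH 7.0, preincubated 15 min at room temperature with compound. Reaction started with 40 uM arachidonic acid, 30 min at room temperature. Hydroperoxide measured by Fe-xylenol orange, 573/405 nm absorbance ratio.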
Rango release inh = qHTS Assay for Inhibitors of RanGTP induced Rango (Ran-regulated importin-beta cargo) - Importin beta complex dissociation | Biochemical FRET Rango-importin beta, RanGTP-induced dissociation | Snurportin-1 (Homo sapiens) + GTP-binding nuclear protein Ran (Homo sapiens) + Importin … | Potency, µM (series often up to 46.1 µM), for inactives: at the highest dose activity change, negative = inhibition | actives 0.071% (n = 340,000); calls by dose curve; further: % of control where 0% means no effect; nearly all actives have a fitted effect of over 45% in size
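Recombinant Rango FRET biosensor (EYFP–snurportin 1 IBB–cerulean CFP10) at 0.1 uM premixed with 0.25 uM importin beta in PBS, 1 mM DTT, 0.02% Tween-20, 0.1% BSA. Compound added 5 min; RanGTP-RCC1 (0.6 uM Ran, 2 mM GTP, 0.2 uM RCC1) then triggers release, read at 45 min.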
Rango-impB inh = qHTS Assay for Inhibitors of Rango (Ran-regulated importin-beta cargo) - Importin beta complex formation; Importin subunit beta-1 (Homo sapiens), Q14974; Rango CFP/YFP FRET sensor + importin beta, 45 min; Potency, µM (titrated, usually from 92.2 µM), without a hit: top-dose inhibition of complex formation; actives 0.031% (n = 340,000); calls by dose curve;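 further: 0% = DMSO wells and 100% = buffer wells lacking importin beta; nearly all actives have a fitted effect of over 15% in size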
Target sequence (Q14974 whole entry, looked up): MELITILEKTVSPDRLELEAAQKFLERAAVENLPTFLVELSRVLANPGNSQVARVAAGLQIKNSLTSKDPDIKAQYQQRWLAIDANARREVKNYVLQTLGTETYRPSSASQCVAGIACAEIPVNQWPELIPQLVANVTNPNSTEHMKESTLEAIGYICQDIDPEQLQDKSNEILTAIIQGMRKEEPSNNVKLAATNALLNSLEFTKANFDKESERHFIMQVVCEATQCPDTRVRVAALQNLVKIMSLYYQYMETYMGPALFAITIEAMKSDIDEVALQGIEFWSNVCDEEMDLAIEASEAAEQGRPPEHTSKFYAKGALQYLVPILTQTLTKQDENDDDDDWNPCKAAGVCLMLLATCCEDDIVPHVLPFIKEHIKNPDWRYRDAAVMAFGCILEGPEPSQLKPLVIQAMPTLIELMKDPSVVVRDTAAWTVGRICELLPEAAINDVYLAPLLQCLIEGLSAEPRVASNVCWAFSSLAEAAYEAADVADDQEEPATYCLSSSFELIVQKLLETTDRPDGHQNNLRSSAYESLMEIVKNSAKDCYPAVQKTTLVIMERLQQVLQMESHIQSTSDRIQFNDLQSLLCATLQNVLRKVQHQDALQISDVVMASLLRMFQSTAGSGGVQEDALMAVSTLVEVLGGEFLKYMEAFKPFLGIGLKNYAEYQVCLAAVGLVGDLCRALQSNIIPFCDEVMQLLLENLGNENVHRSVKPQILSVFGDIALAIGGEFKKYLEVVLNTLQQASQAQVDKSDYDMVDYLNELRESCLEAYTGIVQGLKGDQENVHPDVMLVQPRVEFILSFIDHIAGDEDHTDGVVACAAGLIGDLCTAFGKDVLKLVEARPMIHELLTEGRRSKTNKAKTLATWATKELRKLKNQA
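FRET biosensor Rango (snurportin 1 IBB between N-terminal EYFP and C-terminal Cerulean), 50 nM in PBS/1 mM DTT/0.02% Tween-20/0.1% BSA, preincubated 5 min RT with compound; 0.125 microM importin beta added, 45 min RT, CFP/YFP FRET ratio read.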
TDP1 inh = qHTS Assay for Inhibitors of Tyrosyl-DNA Phosphodiesterase (TDP1). Tyrosyl-DNA phosphodiesterase 1 (Homo sapiens), Q9NUW8. recombinant TDP1, AlphaScreen DNA substrate cleavage. Potency, µM (titrated, usually from 130 µM), for inactives: at the highest dose activity change, negative = inhibition, most hits filed as inhibitors. actives 0.28% (n = 350,000); further: on the % scale 0 is the no-effect control and ±100 the full control effect; nearly all actives have a fitted effect of over 40% in size
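E. coli-derived human Tdp1, 1 nM final. Cpd preinc 15 min RT; substrate 15 nM final, 5 min RT; AS bead mix 10 ug/ml final, 10 min RT. Signal loss = tyrosine-FITC cleavage. No-enzyme wells = max signal.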
PTAP TSG101 blk = qHTS Assay for Iinhibitors of HIV-1 Budding by Blocking the Interaction of PTAP/TSG101; Tumor susceptibility gene 101 protein (Homo sapiens), Q99816; Fluorescence polarization, FITC-PTAP peptide / Tsg101 binding; Potency, µM (series often up to 115 µM), for the others: top-dose activity change, negative = inhibition, hits mostly inhibitors; 340,000 tested, under 10 active; AID 493005, 2010; active means well fitted inhibition curve with a large enough effect in the main read-out, with a control signal flat, not every such curve was filed as active; inconclusive means small, poorly fitted or top-dose-only effect, or effect the other way, or a change in a side signal; inactive means no such curve, though single readings can be large or run the other way; further: % of control where 0% means no effect
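FP read-out: FITC-PTAP peptide, 50 nM final, binding Tsg101 binding domain, 10 uM final; 20 min, r.t.; 10 mM HEPES pH 7.5, 0.15 M NaCl, 0.01% Tween 20, 3 mM EDTA, 0.1 mM TCEP.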
The depositor's hits bear a star; ? = inconclusive; . = not tested or not shown; ! = not confirmed by another sample; [ ] = remark or other dose. Shown are actives, neighbours in structure and some others; about 2.4% of the full set was active somewhere. Unless noted, the call rests on the fitted dose curve; in most records, active means well fitted curve in the direction sought with a large enough effect; inconclusive means small, poorly fitted or top-dose-only effect, or another doubt; inactive means no such curve, though single readings can be large; an effect the other way counts as inactive or inconclusive. Potency means the concentration at half of the fitted maximal effect.

SMILES	ClpP mod	ALOX12 inh	Rango release inh	Rango-impB inh	TDP1 inh	PTAP TSG101 blk
Cc1cc(C)cc(C(=O)Nc2c(C(=O)Nc3ccccc3F)oc3ccccc23)c1	12.6µM*	-12.7%	.	.	3.8%	.
O=C(c1cccc(NS(=O)(=O)c2ccc(F)c(F)c2)c1)N1CCN(C(c2ccccc2)c2ccccc2)CC1	31.6µM*	2.4%	0.3%	1.2%	0.6%	-6.6%
Cc1cccc(N=C2NC(=O)S/C2=C\c2ccco2)c1	.	?	?	?	0.0%	-4.8%
CCC(=O)NC(Cc1ccccc1)c1ccc2c(c1)OCCCO2 (stereo unspecified)	22.4µM*	9.1%	-11.3%	-1.1%	2.5%	1.9%
N#Cc1nc(-c2ccc(OCc3ccccc3)cc2)oc1NCCN1CCOCC1	.	-12.7%	.	.	8.6%	.
CC(C)(C)C(=O)N1CCC(C(=O)N2CCN(c3ccccc3F)CC2)CC1	.	-24.6%	.	.	.	.
CCN(CC)c1ccc(/C=C/C(=O)C2C(=O)C=C(C)OC2=O)cc1 (stereo unspecified)	.	3.5%	?	?	7.4%	?
CC(Sc1ccc2nnc(-c3ccc(F)cc3)n2n1)C(=O)O (stereo unspecified)	3.9%	?	-15.4%	-5.3%	.	-0.1%
CC(C)c1nnc(C2CN(C(=O)COc3ccc(F)cc3)CC23CCOCC3)o1 (stereo unspecified)	.	64.4%	.	.	.	.
COc1cccc(S(=O)(=O)N2CCCN(C)c3ccccc32)c1	.	22.4µM*	.	.	.	.
COc1ccc(NS(=O)(=O)c2ccc3oc(SC(C)C(N)=O)nc3c2)cc1 (stereo unspecified)	31.6µM*	.	0.6%	-0.2%	7.3%	-3.1%
Cc1ccc2[nH]c(C(=O)NC(C)c3cccc(F)c3)cc2c1 (stereo unspecified)	.	-27.4%	.	.	.	.
COCCOc1ccnc(-c2noc([C@@H]3CCCN3Cc3ccc4c(c3)OCO4)n2)c1	.	53.1%[176 µM]	.	.	.	.
COc1ccc2cc(CN(CCc3ccccc3)Cc3nnnn3Cc3ccco3)c(=O)[nH]c2c1	?	?	14.6µM*	?	10.5%	-1.1%
COc1cc(-c2ccnc3nc(C4CCCCC4)nn23)cc(OC)c1OC	.	16.6%	.	.	.	.
O=C1N(c2ccccc2)c2ccccc2C1(Cc1ccncc1)Cc1ccncc1	-1.1%	24.3µM*!	-10.8%	-3.4%	5.2%	-11.2%
Cc1cc(C)c(NC(=O)CSc2nnnn2-c2cccnc2)c(C)c1	.	42.5%	-3.3%	-0.1%	.	0.4%
CCc1ccc(NC(=O)NCc2nc(-c3ccc(C)cc3)oc2C)cc1	.	-3.7%	.	.	.	.
O=C(NCCN1CCCCC1)C1CCc2ncc(-c3ccc(F)cc3)n2C1 (stereo unspecified)	.	35.1%	.	.	.	.
Cc1ccc(CNC(=O)CN2NS(=O)(=O)c3ccccc3C2=O)cc1	-1.4%	20µM*	.	.	.	.
Cn1nnc(NC(=S)NC(=O)c2ccc3ccccc3c2)n1	73.2%	11.2µM*	.	.	.	.
COc1ccccc1-c1nc(C#N)c(N2CCN(Cc3ccccc3)CC2)o1	28.2µM*	407.0%	-11.9%	-0.4%	-6.7%	-4.0%
COC(=O)c1ccc(N2CCCCC2)c(NS(=O)(=O)c2ccc(C)cc2)c1	-8.9%	2.8%[57.4 µM]	0.3%	-2.5%	4.7%	-5.1%
Cc1c(C(N)=O)sc(NC(=O)C2CCCO2)c1C(=O)OC(C)C (stereo unspecified)	.	-28.3%	.	.	.	.
CCCCCC1CCC(c2ccc(C(=O)CCN(C)C)cc2)CC1 (stereo unspecified)	.	7.94µM*	.	.	.	.
SMILES	ClpP mod	ALOX12 inh	Rango release inh	Rango-impB inh	TDP1 inh	PTAP TSG101 blk
C=C(C)CC1Nc2ccccc2NC1CC(=C)C (stereo unspecified)	-8.0%	28.2µM*	?	?	3.3%	-5.3%
Cc1oc(-c2ccccc2)nc1CC(=O)NCCc1ccc(F)cc1	.	-13.4%	.	.	.	.
CCN(CC)CCCNC(=O)c1ccc2c(c1)NC(=O)C(CS(=O)(=O)Cc1ccc(F)cc1Cl)N2 (stereo unspecified)	3.16µM*	94.5%	.	.	5.2%	.
S=c1[nH]nc(-c2ccccc2)n1/N=C/C=C/c1ccco1	0.9%	39.8µM*	-4.8%	9.2%	3.2%	-4.6%
CCOc1ccc(CN2CCN(c3cc(C)nc(NC)n3)CC2CCO)cc1 (stereo unspecified)	.	19.8%	.	.	.	.
COc1ccc(CCC(=O)N2c3ccccc3N=C(c3ccc4c(c3)OCO4)C2C(=O)NCc2ccccc2)cc1 (stereo unspecified)	31.6µM*	-21.2%	.	.	.	.
CN(C)C(=O)C1CCC(C)(C(=O)O)C1(C)CI (stereo unspecified)	.	39.8µM*	.	.	.	.
CC1CCCC(NC(=S)NC(=O)c2ccccc2Br)C1C (stereo unspecified)	1.1%	22.4µM*	-1.2%	-0.9%	3.0%	-0.5%
Cc1ccc(-c2cc3c(=O)n(CCNC(=O)c4ccc(Cl)cc4)ccn3n2)cc1C	.	-24.5%	.	.	.	.
Nc1c(S(=O)(=O)c2ccccc2)c2nc3ccccc3nc2n1Cc1ccco1	15.8µM*	?	?	?	-3.1%	-7.0%
CC(=O)NCCC(=O)N1Cc2ccccc2CC2(CCCN(CC3CCNCC3)C2)C1 (stereo unspecified)	.	-0.8%[6.33 µM]	.	.	.	.
CC(C)(C)c1ccc(-c2c(C#N)c(N)nc3c2CCCC3)s1	31.6µM*	0.0%	-18.3%	?	1.0%	-2.4%
COc1cccc(CN2CCCC(O)(CNC3CCCCCCC3)C2=O)c1 (stereo unspecified)	.	10.3%	.	.	.	.
CCC(=O)Nc1nc2ccc(NC(=O)CCC(=O)N3CCCCCC3)cc2s1	.	12.4%	.	.	.	.
CCOC(=O)c1[nH]c(C)c(CCC(=O)N2CCC(C(=O)NCCN3CCN(CC)CC3)CC2)c1C	.	3.8%	.	.	.	.
Cc1nn(C)c(Cl)c1CN1CCCC(C(=O)Nc2ccc(-c3cscn3)cc2)C1 (stereo unspecified)	25.1µM*	18.7%	-2.4%	2.2%	4.0%	0.6%

Bioassay records as filed in PubChem.
